Assay results taken from ChEMBL document CHEMBL3988442, “University of Dundee, Small-Polar-MMV Screening Library” (2021).
Hit rate of the full screen: of about 48,000 compounds, about 13,000 (27%) showed an effect of 50% or more. Some of the results follow.

test system: Wolbachia pipientis; experiment: Anti-Wolbachia Cell-Based Screen; assay type: functional; set-up: scale not given: in the data most compounds retested in dose-response had high values; conditions: 5 µM

Row | SMILES | Percent Effect [%]
1 | CC(C(=O)Nc1ccc(N2CCCC2)nc1)n1cccn1 (stereo unspecified) | 93.36
2 | COc1ccccc1C1(NCc2c(C)nc3c(C)cccn23)CCCC1.Cl | 58.58
3 | CN(C)c1ncc(CNC2CC(=O)N(CCc3cccc(Cl)c3)C2)s1 (stereo unspecified) | 116.6
4 | COCCCN(C)c1nc(-c2ccncc2)nc(C)c1C | -12.12
5 | Cn1nccc1C(=O)N1CCCC1c1ccc(C(=O)N2CCOCC2)s1 (stereo unspecified) | -16.33
6 | CN(Cc1ccc(C2CC(=O)Nc3cc4[nH]ncc4cc32)o1)S(C)(=O)=O (stereo unspecified) | 6.583
7 | Cc1cc2c(=O)n3c(nc2s1)CCN(Cc1cncn1C)CC3.Cl | 111.2
8 | O=C1CN(CC[C@@H](O)c2ccccc2)CCN1c1ccccc1Cl | -4.837
9 | Cc1ccc(-c2nnc(CCC(=O)NCc3cn(C)nc3C)o2)s1 | -9.163
10 | Cc1nc(-n2cnnc2)ccc1-c1cccc2c1CCNC2 | -4.509
11 | Cc1ncsc1C(=O)NC1CCN(c2ncccc2C#N)CC1 | 3.03
12 | CCNC(=O)[C@@H]1C[C@@H](NC(=O)c2ccc(C#N)cc2)CN1CCCSC | 95.48
13 | CN(Cc1ccncc1)C1CC2(CCN(c3ncc(F)cn3)CC2)C1.O=C(O)C(F)(F)F.O=C(O)C(F)(F)F | -2.894
14 | COCCN1CCN(Cc2c(C3CCNCC3)[nH]c3ncccc23)CC1.Cl | 66.52
15 | CCc1cnc(CN2CCC(O)(c3cc(OC)cc(OC)c3)CC2)o1 | -1.491
16 | CC1(C)CN(S(=O)(=O)N2CCCC2)CC1c1ccccc1 (stereo unspecified) | -16.61
17 | Cc1ccccc1N1CCN(C(=O)CC(C)C)CC1 | -38.06
18 | N[C@@H]1c2ccccc2C2(CCN(C(=O)c3cncc(Cl)c3)CC2)[C@H]1O | -1.083
19 | CCN1CCCN(c2ccc(-n3ccc(C)n3)nn2)CC1 | -3.628
20 | CCS(=O)(=O)N1CCc2c(nc(C3CCCN3)nc2NC)C1.Cl (stereo unspecified) | 89.89
21 | O=C(Cc1ccc(F)cc1Cl)N1CC[C@H](CO)[C@@H](O)C1 | 3.077
22 | COCCNC(=O)c1sc2ccccc2c1C1CCC(CN)CC1.Cl (stereo unspecified) | 140.8
23 | COCCC(=O)N1CCC(c2cc(O)n(C)n2)C1 (stereo unspecified) | 94.23
24 | CC(C)c1nnc(NC(=O)NCc2cccnc2NCCN(C)C)s1 | -11.78
25 | Cc1nc(COCC2CN(C(N)=O)Cc3nccn3C2)cs1.O=C(O)C(F)(F)F (stereo unspecified) | 114.2
26 | Cc1noc([C@@]23CCO[C@@H]2CCN(C(=O)C2CCOCC2)C3)n1 | -2.403

Row | SMILES | Percent Effect [%]
27 | O=C(c1cc(C2CCCCN2C(=O)C2CCC2)n[nH]1)N1CCOCC1 (stereo unspecified) | 97.85
28 | Cc1nnc(C(C)Nc2ccc(OCCc3ccccc3)nc2)o1 (stereo unspecified) | -0.9062
29 | Cc1ccc(S(=O)(=O)NC(=O)CCOCc2ccccc2)s1 | 4.537
30 | Cc1ccc(C(=O)NS(=O)(=O)c2cc(Cl)ccc2Cl)c(=O)[nH]1 | 0.2464
31 | O=C(Cn1cnnn1)NCC1(O)CCCc2ccccc21 (stereo unspecified) | -5.769
32 | Cc1nnc(NCC2(c3ccccc3)CC2)c(C#N)c1C | 14.48
33 | CNCC(=O)N1CCCC1c1cncc(Oc2ccc(F)cc2)n1.Cl (stereo unspecified) | 105.9
34 | Cc1ccc(F)c(OC2(C(=O)O)CCN(C(=O)N3CCCC3)CC2)c1 | -14.67
35 | CNC(=O)[C@@H]1C[C@H]2CN(C(=O)c3ccco3)C[C@H]2N1C(C)C.O=C(O)C(F)(F)F | 99.89
36 | O=C1CO[C@@H]2CN(S(=O)(=O)c3ccc(F)cc3)C[C@H]2N1 | 87.78
37 | CCCNC(=O)CSc1nnc2[nH]c(=O)cc(CC)n12 | -17.32
38 | N#Cc1cccnc1N1CCC2(CCCN(C3CCOCC3)C2=O)C1 (stereo unspecified) | -10.29
39 | CCOCC1CN(Cc2ccc3c(c2)OCO3)Cc2nccn2C1 (stereo unspecified) | 77.74
40 | CCNC(=O)CN(CC)C(=O)c1cc(-c2cccc(Cl)c2)no1 | -7.468
41 | CC(=O)N1CC(=O)N(c2cnn(C)c2)CC12CCN(Cc1ccco1)C2 (stereo unspecified) | 98.22
42 | CC(=O)c1ccc(NC(=O)NC(C)c2ccc3c(c2)CC(=O)N3)cc1 (stereo unspecified) | 0.8032
43 | O=C(Nc1ccc(-n2cncn2)c(F)c1)C1CCN(C(=O)C2CC2)CC1 | -16.72
44 | Cc1cccc(C(C(=O)NCC2(O)CCCCC2)N(C)C)c1 (stereo unspecified) | -2.512
45 | CN(CC(=O)NCC(O)c1cccc(F)c1)C(=O)OC(C)(C)C (stereo unspecified) | 1.189
46 | O=C1OCCN1CCNc1ncc2c(n1)CCN2c1ccccc1 | 15.29
47 | Cn1cnc2c1CCN(CCS(=O)(=O)c1ccccc1)C2 | 2.795
48 | Cc1cc(-c2cnc(NC3CC3)nc2-c2ccco2)on1 | 84.65
49 | CC(C)CC1SCC(=O)Nc2c1cnn2-c1ccc(F)cc1 (stereo unspecified) | 52.58
50 | Cc1ncsc1CCN1CCC(N(C)Cc2noc(C(C)C)n2)C1 (stereo unspecified) | 6.438
51 | CCCN(C1CCc2ccccc2C1)S(C)(=O)=O (stereo unspecified) | -12.4
